In article PMC5540273 (PLoS ONE, 2017):

system: EPHA4; settings: concentration: 1 μM, replicates: in singlicate; n = 1
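Also: KINOMEscan kinase panel screen.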

In order of rising “%Inh” value:
1. O=C(O)C(F)(F)F.O=c1[nH]ccc2nc(N[C@@H]3CCNC3)nc(Nc3cc(Cl)cc(Cl)c3)c12 [GSK2188764]  0%
2. Cc1ccc(NC(=O)c2ccnc(N3CCCCC3)c2)cc1-c1ccc(C(=O)NCC2CC2)cc1 [GW775610]  0%
3. CS(=O)(=O)c1cccc(CNc2nc(Nc3ccc4c(c3)CCC(=O)N4)ncc2C(F)(F)F)c1  0%
4. CN1CCN(Cc2ccc(NC(=O)Nc3ccc(N(C)c4ccnc(Nc5ccc(CS(C)(=O)=O)cc5)n4)cc3)cc2)CC1.Cl [GW827654]  0%
5. O=C(Nc1n[nH]c2nc(-c3cccc(O)c3)ccc12)C1CC1 [SB-711805]  0%
6. Cl.Cl.NC(CNC(=O)c1cc(Br)c(-c2ccnc3[nH]ccc23)s1)c1ccccc1 (stereo not drawn) [GSK1322949]  0%
7. CN(c1ccc(NC(=O)Nc2cccc(Cl)c2)cc1)c1ccnc(N)n1.Cl [GW830707]  17%
8. Cc1cc(-c2c(-c3ccc(F)cc3)ncn2CCCN2CCOCC2)nc(N)n1 [SB-222517]  20%
9. Nc1ncnc2scc(-c3ccc(NC(=O)Cc4cc(F)ccc4F)cc3)c12.O=C(O)C(F)(F)F [SB-731254-M]  24%
10. COc1cccc(C2=C(Nc3cccc(O)c3)C(=O)NC2=O)c1 [SB-390771]  27%
11. COc1ccc(C)c(Nc2ccnc(Nc3ccc(-c4cnc[nH]4)cc3)n2)c1.Cl [GW784041]  31%
12. Fc1cc(Cl)ccc1Nc1ccnc2cc(-c3ccc(CN4CCOCC4)o3)ccc12 [GW560109]  41%
13. CC(=O)Nc1cn2nc(Oc3cccc(NC(=O)c4cccc(C(F)(F)F)c4)c3)ccc2n1  96%

system: EPHA5; settings: concentration: 1 μM, replicates: in singlicate; n = 1

In order of rising “%Inh” value:
1. Nc1ncc(-c2ccc3nccc(-c4ccncc4)c3c2)cc1S(=O)(=O)N1CCCCC1 [GSK1693850]  0%
2. CC(C)NCC(Cc1ccccc1)NC(=O)c1cc(Br)c(-c2ccnc3[nH]ccc23)s1.Cl.Cl (stereo not drawn) [GSK1383281]  0%
3. Nc1ncc(-c2cn[nH]c2)c2scc(-c3ccc4c(c3)CCN4C(=O)Cc3ccccc3)c12 [GSK2593067]  0%
4. Cc1cccc(Nc2nc(NCCN)ncc2C(N)=O)c1 [GSK1292139]  0%
5. CC(C)c1nc(-c2cccc(NS(=O)(=O)c3c(F)cccc3F)c2)c(-c2ccnc(Nc3ccc(N4CCOCC4)nc3)n2)s1.Cl [GSK1723980]  0%
6. Cc1ccc(-c2ccc3occ(-c4ccc(S(C)=O)cc4)c3c2)nn1 (stereo not drawn)  0%
7. COc1ccc(C2=C(Nc3cccc(O)c3)C(=O)NC2=O)cc1 [SB-390766]  0%
8. COc1ccc(NC(=O)c2ccoc2)cc1-c1ccc(C(=O)NCC2CC2)cc1 [GW810437]  0%
9. Cc1nn2c(=O)cc(N3CCO[C@H](C)C3)nc2n1Cc1cccc(Cl)c1Cl [GSK2373693]  0%
10. O=C(O)C(F)(F)F.O=c1[nH]ccc2nc(N[C@@H]3CCNC3)nc(Nc3ccc4c(c3)S(=O)(=O)CC4)c12 [GSK2181306]  0%
11. O=C(Nc1n[nH]c2cc(-c3cccs3)ccc12)C1CC1 [SB-731284]  0%
12. CNc1nccc(-c2ccc3c(N)n[nH]c3c2)n1 [GSK2206003]  0%
13. COc1cccc(NC(=O)NCCNc2ccnc(Nc3ccc(F)cc3)n2)c1 [GSK1379879]  0%
14. c1ccc(Oc2ccc(Nc3ccnc4cc(-c5ccc(CN6CCCCC6)o5)ccc34)cc2)nc1 [GW567143]  0%
15. CC(C)c1nc(-c2ccc(F)c(NS(=O)(=O)c3c(F)cccc3F)c2)c(-c2ccnc(Nc3ccc(N4CCOCC4)nc3)n2)s1 [GSK1804250]  1%
16. Cc1cccc(Nc2nc(N[C@H]3CCCC[C@H]3N)ncc2C(N)=O)c1.Cl [GSK986310]  2%
17. COc1cccc(CC(=O)N2CCc3cc(-c4cn(C)c5ncnc(N)c45)ccc32)c1 [GSK2608899]  5%
18. CN(c1ccc2c(c1)nc(NCc1ccccc1)n2C)c1ccnc(Nc2ccc(CS(C)(=O)=O)cc2)n1.Cl [GW811603]  10%
19. Cl.O=C(Nc1ccc(Oc2ccc3[nH]c(NC(=O)c4ccco4)nc3c2)cc1)Nc1cc(C(F)(F)F)ccc1F [GW683134]  48%
20. Cc1ccc(O)cc1Nc1ccnc2cc(-c3ccc(CN4CCCCC4)o3)ccc12 [GW557777]  99.8%
